MPTP block: inhibitors of mitochondrial permeability transition pore; isolated mouse mitochondria, Ca2+ swelling absorbance, 30 min; inhibition, % at 10 µM; 360,000 tested, 1.4% active; AID 602449;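 active means inhibition of 50% or more, scaled per plate between neutral and stimulator controls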;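 further: 0% = DMSO wells given calcium and 100% = 1 mM EGTA wells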
CRFBP-R2 agonist: agonists of human CRF-binding protein/CRF-R2 receptor complex. HEK293 CRF-R2/CRF-BP, calcium dye fluorescence (FLIPR); percent of saturating CRF peptide response. activation, % at 13.2 µM. 350,000 tested, 0.46% active;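 active means activation of at least 50%, plus an integration ratio under a set limit after plate pattern correction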;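 further: plate controls were neutral control wells without compound for no effect and CRF at EC100 for full effect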
ANO1 block: inhibitors of mouse TMEM16A calcium-activated chloride channel | Q8BHY3 | HEK293 TMEM16A/YFP iodide influx fluorescence, ionomycin | normalized B-score (activity score, 25-100; higher = stronger inhibition) at 10 µM | 310,000 tested, 1.2% active | AID 588511;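 active means ratio plate-corrected score three or more library SD toward inhibition, starting fluorescence score within five deviations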;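 further: score derived from kinetic fluorescence span divided by baseline fluorescence per well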
Target sequence (Q8BHY3 whole entry, looked up): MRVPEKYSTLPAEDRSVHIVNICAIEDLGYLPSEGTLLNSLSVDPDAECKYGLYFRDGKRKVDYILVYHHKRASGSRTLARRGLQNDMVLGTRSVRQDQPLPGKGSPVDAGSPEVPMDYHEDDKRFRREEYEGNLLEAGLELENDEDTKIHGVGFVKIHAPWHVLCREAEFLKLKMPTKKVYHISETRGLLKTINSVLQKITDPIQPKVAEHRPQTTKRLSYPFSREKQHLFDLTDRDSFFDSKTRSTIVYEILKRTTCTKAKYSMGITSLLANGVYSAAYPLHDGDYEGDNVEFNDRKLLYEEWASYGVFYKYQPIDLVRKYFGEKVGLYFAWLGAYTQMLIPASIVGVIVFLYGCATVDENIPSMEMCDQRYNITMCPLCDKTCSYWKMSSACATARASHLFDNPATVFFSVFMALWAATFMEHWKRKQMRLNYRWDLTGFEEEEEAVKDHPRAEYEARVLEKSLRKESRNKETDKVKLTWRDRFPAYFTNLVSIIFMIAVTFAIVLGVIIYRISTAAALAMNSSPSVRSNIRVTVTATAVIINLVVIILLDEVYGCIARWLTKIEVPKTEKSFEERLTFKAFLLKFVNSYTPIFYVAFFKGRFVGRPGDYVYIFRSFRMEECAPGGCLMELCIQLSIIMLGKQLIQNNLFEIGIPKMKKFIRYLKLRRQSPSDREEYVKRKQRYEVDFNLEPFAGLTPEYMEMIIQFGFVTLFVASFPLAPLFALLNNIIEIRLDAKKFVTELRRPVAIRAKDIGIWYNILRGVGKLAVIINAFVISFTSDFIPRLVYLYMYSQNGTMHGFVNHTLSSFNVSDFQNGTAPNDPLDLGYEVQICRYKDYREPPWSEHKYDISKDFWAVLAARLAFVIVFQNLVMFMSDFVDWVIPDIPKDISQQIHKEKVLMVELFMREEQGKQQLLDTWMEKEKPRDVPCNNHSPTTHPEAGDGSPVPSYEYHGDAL
GRIN3A LBD mod: NR3A (human) ligand-binding domain modulation; Tm shift relative to glycine control, % at 25 µM; AID 1259313; NR3A LBD differential scanning fluorimetry, Tm shift; 0% = protein alone, 100% = glycine-bound protein; 340,000 tested, 2.5% active;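 active means melting temperature shift of at least 10% of the positive control shift, at one fixed dose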
ANO1 activ: activators or potentiators of mouse TMEM16A chloride channel. HEK293 TMEM16A/YFP-H148Q/I152L, iodide quench fluorescence; hits give low values. B-score at 10 µM. 340,000 tested, 0.3% active;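 active means fluorescence-ratio B-score plate-corrected deviation score at least 3 library SD below zero, with starting fluorescence score within 5 deviations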;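 further: channel opened by trigger with iodide after compound preincubation; score built on the fluorescence ratio of max minus min over baseline; more negative score means more quench and so TMEM16A activation or potentiation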
CRFR2-BP antag: CRF-BP/CRF-R2 complex antagonism. HEK293 CRF-R2/CRF-BP, CRF-induced calcium fluorescence. inhibition, % at 11.8 µM. 350,000 tested, 0.59% active. AID 588475;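 active means inhibition of the ligand-induced calcium signal above about 50% at the single tested concentration, limit read from the data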
The depositor's hits bear a star; i = inactive; . = not tested or not shown. A selection: hits, their analogues and other compounds. The true share with any hit is near 5.1%.

SMILES	MPTP block	CRFBP-R2 agonist	ANO1 block	GRIN3A LBD mod	ANO1 activ	CRFR2-BP antag
Cc1ccc(NC(=O)COC(=O)Cc2ccc(Br)cc2)cc1S(=O)(=O)N1CCOCC1	0.8	4.7	.	-3.9	i	-17.9
CC1(c2ccc(Cl)cc2)NC(=O)N(CC(=O)N2CCc3ccccc32)C1=O (stereo not drawn)	-0.1	81.5*	.	1.9	i	-50.2
C[C@H](CO)N1C[C@H](C)[C@@H](CN(C)C(=O)Nc2ccc3c(c2)OCO3)Oc2ccc(NC(=O)Nc3ccc(C(F)(F)F)cc3)cc2C1=O	-0.1	-0.7	.	10.9*	i	2.6
O=C(NCC(c1cccnc1)N1CCN(c2ccccc2)CC1)OCc1ccccc1 (stereo not drawn)	-1.2	-0.9	i	1.9	i	4.1
Cc1ccc(NC(=O)COC(=O)C2COc3ccccc3O2)cc1 (stereo not drawn)	-0.1	0.6	.	1.7	i	3.5
N#CCOc1ccccc1CNC[C@H]1O[C@@H](n2cnc(C(N)=O)n2)[C@H](O)[C@@H]1O	0.5	-0.1	.	3.1	.	-4.4
CCOc1ccccc1-c1c2cc(O)c(=O)cc-2oc2cc(O)c(O)cc12	12.0	260.1*	.	-9.4	i	-219.2
Cn1c(SCc2ccccc2)nnc1-c1ccc(O)cc1	-0.1	-2.8	i	-2.8	i	5.8
Cn1c(=O)cc(OCC(=O)NCCCN2CCN(c3ccccc3F)CC2)c2ccccc21	-2.8	7.3	i	2.0	i	-32.4
COC(=O)C1=C(NC(=O)COc2ccc(Cl)cc2Cl)CCS1	-0.2	1.9	i	14.8*	i	-29.9
CCOC(=O)C1=C(O)/C(=C/c2cn(CC(=O)NCC3CCCO3)c3ccccc23)SC1=Nc1ccc(C)cc1 (stereo not drawn)	-0.5	60.9*	i	0.9	i	-18.2
CCOC(=O)c1cc(-c2cccc(O)c2)oc1C	1.0	.	.	.	.	.
COc1ccc(N=c2cc(-c3ccc(OC)cc3)oc3ccccc23)cc1	26.7	-1.5	i	-14.1	i	-29.6
CC1(C)Cc2c(cnn2-c2ccccc2)C(NC(=O)CCN2CCCCO2)C1 (stereo not drawn)	-2.2	0.1	i	2.6	i	-11.7
Cc1ccc(NC(=O)c2cc(-c3ccccc3)n[nH]2)cc1	3.4	-0.5	i	10.3*	i	7.8
O=C(CN1CCOCC1)Nc1ccc(-c2nc3ccccc3[nH]2)cc1	0.1	-1.0	i	-6.8	i	9.5
C#CCOCCOCCOCCNc1nc(N2CCN(C(=O)CCCCCCCCCCNC(=O)[C@H](CCCCN)n3cc(C[C@@H](C)CC)nn3)CC2)nc(N2CCN(C(=O)CCCCCCCCCCNC(=O)[C@@H]([C@H](C)O)n3cc(C)nn3)CC2)n1	-16.0	5.3	i	11.5*	-17.7*	-84.3
COc1ccccc1-n1c(-c2cc(-c3ccc(F)cc3)n[nH]2)n[nH]c1=S	1.4	1.9	i	18.9*	i	-29.5
Cc1ccc(S(=O)(=O)N2CCCCCC2)cc1C(=O)NCc1ccccn1	0.7	0.8	i	-1.3	i	8.9
Cc1cccc(NCc2nc3ccccc3n2C)c1	0.0	-0.8	i	-4.3	i	-23.3
Cc1cc(O)c(-c2cc(C(=O)Nc3cccnc3)[nH]n2)cc1C	4.6	-3.9	i	26.5*	i	7.6
Cc1ccc(C(=O)N/C(=C/c2ccc(-c3ccc([N+](=O)[O-])cc3)o2)C(=O)NCCCN(C)C)cc1	-3.6	51.7*	i	-2.4	i	-24.2
Cc1ccc(C(=O)NCCSC2CCCCC2)cc1S(=O)(=O)Nc1ccccc1	28.2	-0.2	i	16.4*	i	5.2
COc1ccc(OC)c(-c2csc(NC(=O)COC(=O)c3ccc(NC(=O)CC#N)cc3)n2)c1	-0.7	1.5	.	13.4*	i	11.5
CCOC(=O)c1cnn(CCOC(=O)c2ccc(OC)cc2)c1NC(=O)c1ccc(OC)cc1	1.2	-0.9	i	16.4*	i	-10.9
CC(C)c1ccc(NC(=S)NCCc2c[nH]c3ccccc23)cc1	36.4	-0.8	i	30.6*	i	-42.4
CCOC1=C2CN(S(=O)(=O)c3ccc(C)cc3)C(c3ccc(CC)cc3)CC2n2c(=O)n(-c3ccccc3)c(=O)n2C1 (stereo not drawn)	-1.6	.	.	.	.	.
C/C(=N/Nc1ccc([N+](=O)[O-])cc1)c1c[nH]c2ccccc12	4.7	39.0	i	29.2*	i	-58.4
O=C(c1ccc(COc2ccc3ccccc3c2)o1)N1N=C(C(F)F)CC1(O)C(F)F (stereo not drawn)	5.7	12.8	i	20.1*	i	-3.1
CN1C(=O)[C@@H]2C[C@@]3([C@@]45C[C@H]6C(=O)N(C)[C@@H](Cc7ccccc7)C(=O)N6[C@@H]4Nc4ccccc45)c4ccccc4N[C@H]3N2C(=O)[C@@H]1Cc1ccccc1	0.8	-1.9	i	-3.1	i	3.2

Bioassay records (PubChem)
